The source made the active and inactive calls. Rule for the calls: active = hit-call score of the fitted dose curve at least 0.9, where 1 is the maximum; inactive = score below 0.9.
read-out: ABC Transporter (ABCC3), ABCC3 (gene 8714); test: LTEA_HepaRG_ABCC3: Life Technologies and Expression Analysis (LTEA) Assay for ABC Transporter (ABCC3) using HepaRG (AID 2283462); conditions: mRNA level, 48 h; actives raise or lower the signal
Procedure: LTEA_HepaRG is a cell based, multiplexed-readout assay that uses HepaRG, a human liver cell line, with measurements taken at 48 hours after chemical dosing on a 96-well plate.LTEA_HepaRG_ABCC3 is one of 102 assay component(s) measured in the LTEA HepaRG cell culture assay. It is a marker of NR mediated transport.Data from the assay component LTEA_HepaRG_ABCC3 was analyzed into 1 endpoint. This assay endpoint, LTEA_HepaRG_ABCC3, was analyzed with bidirectional fitting relative to DMSO as the negative control and baseline of activity. Using a type of inducible reporter, measures of mRNA induction for gain or loss-of-signal activity can be used to understand regulation of transcription factor activity. To generalize the intended target to other relatable targets, this assay endpoint is annotated to the transporter intended target family, where the subfamily is ABC transporter.
A total of 1060 chemcials from the ToxCast library were tested in eight-point concentration-response experiments. Cell culture and cytotoxicity assays were conducted at Thermo Fisher Scientific's Custom Services facility (Madison, WI). A single lot of human HepaRG cells (Thermo Fisher Scientific, Frederick, MD) was used for the cell culture experiments. 96-well format collagen type I coated plates of human HepaRG cells were prepared using established methods. Briefly, cryopreserved HepaRG cells were thawed, plated at a density of approximately 100,000 cells/well in HepaRG Thaw, Plate, and General Purpose media (HPRG770, Thermo Fisher Scientific), and incubated for 48 hours. 0.5% DMSO was selected as vehicle control to balance the requisite need of DMSO in HepaRG cultures to maintain differentiation (for example, baseline metabolism, proportions of hepatocytes vs. cholangiocytes), while enabling further hepatic receptor pathway activation (for example, PXR and CAR) in response to chemical exposure. 48 hours after plating, the culture medium was replaced with HepaRG Serum-Free Incudtion Media. Cells were exposed to each test chemical in duplicate and maintained in CO2 incubators for another 48 hours. Chemical plates were thawed to room temperature and 200x concentrations of treatment groups were prepared. 8-point conentration-reponse curves were made with the highest exposure at 100 uM, followed by half-log dilutions, all in 0.5% DMSO. Each test plate contained variouse controls, induction positive controls (1mM phenobarbital), cytotoxicity positive controls ([…] aflatoxin B1), vehicle controls (0.5% DMSO), and total lysis controls (0.5% DMSO). Cell morphology images were taken using an Essen IncuCyte FLR automated microscope, with six 96-well plates imaged in about 24 minutes. Images were captured and exported and JPEG files. Spent culture media was transfered to black-well plates for the LDH assay, and remaining media was sorted at -80 C for later use. Cells were treated with RLT buffer and frozen until shipped for gene expression analysis. Total RNA was isolated from the cell suspension in 75 uL of Buffer RLT (Qiagen, Germantown, MD 20874) by Quintiles/Expression Analysis (Durham, NC) using a custom isolation procedure. Total RNA from each plate well was transferred to a preamplification plate. Fluidigm's 96.96 Dynamic ArrayTM (Fluidigm, Amsterdam, the Netherlands) technology was used for gene expression analyses by quantitative reverse transcription polymerase chain reaction (qRT-PCR, performed by Quintiles/Expression Analysis, Durham, NC)89. Standard TaqManTM Assays (Applied Biosystems/ThermoFisher Scientific, Foster City, CA) were used to assess the expression of 93 genes selected based on their selectivity and sensitivity to important hepatic receptors known to be modulated by environmental chemicals; importance in human hepatocyte functionality; and hepatotoxicity. […]

Structure (SMILES)	AC50	outcome
O=C(O)C1(c2ccc3c(c2)OC[C@H](Cc2ccc(-c4ccccc4)cc2)[C@H]3O)CCCC1	75.7 µM (active)	
CCCCCCCCCCCCc1cccc(S(=O)(=O)O)c1		inactive
Clc1cccc(Cl)c1		inactive
CC(C)(C)c1ccccc1O		inactive
CN(C)C(=S)S		inactive
Cc1cc(C)cc(C)c1		inactive
O=C(N[C@H]1CN2CCC1CC2)c1ccc2c(c1)OCCO2		inactive
Oc1c(Cl)cc(Cl)cc1Cl		inactive
COc1ccccc1N		inactive
Oc1cc(Cl)c(Cl)cc1Cl		inactive
N#Cc1cccnc1		inactive
CC(C)O.CC(C)O.OCCN(CCO)CCO.OCCN(CCO)CCO.[Ti]		inactive
OCCN(CCO)CCO		inactive
Clc1cccc(Cl)c1Cl		inactive

Source: PubChem BioAssay (EPA / NIEHS)
